biological target: T1, GST-Nv-NF-kB (Ser allele) (Nematostella vectensis, UniProt A7UNT2 2-411); test: protein-binding microarray (PBM); PBM: ~300 nM protein, 6 mM HEPES pH 7.8, 80 mM KCl, 0.5 mM EDTA, 0.5 mM EGTA, 6% glycerol, 35 ng/ul poly-dIdC, 1% milk, 1 h, room temperature; Ap Aiptasia and Nv Nematostella (sea anemones) / Co Capsaspora / Aq Amphimedon (sponge) / Dm Drosophila / Hu human; RHD is the Rel homology domain; high values mean tight binding; conditions: dsDNA, one strand shown
T1 sequence: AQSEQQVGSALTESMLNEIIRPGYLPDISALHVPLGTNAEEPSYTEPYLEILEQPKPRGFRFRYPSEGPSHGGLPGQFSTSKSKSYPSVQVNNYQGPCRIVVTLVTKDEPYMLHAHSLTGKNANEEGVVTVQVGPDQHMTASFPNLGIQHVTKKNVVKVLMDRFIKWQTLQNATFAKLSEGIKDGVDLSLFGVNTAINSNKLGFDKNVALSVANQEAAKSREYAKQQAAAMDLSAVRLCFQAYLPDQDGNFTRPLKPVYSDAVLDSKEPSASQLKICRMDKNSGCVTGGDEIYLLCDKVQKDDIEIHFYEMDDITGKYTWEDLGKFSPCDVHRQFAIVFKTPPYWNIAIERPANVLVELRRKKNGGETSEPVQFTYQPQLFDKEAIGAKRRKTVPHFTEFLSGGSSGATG

| Sequence | binding signal [z-score] |
| --- | --- |
| CCGATTAACATCAGAGTATCCCCTGATGTTAATCGGGTCTTGATTCGCTTGACGCTGCTG | 5.44 |
| CCGATTAACATCAGGATATCCCCTGATGTTAATCGGGTCTTGATTCGCTTGACGCTGCTG | 6.27 |
| CCGATTAACATCAGACAACCCCCTGATGTTAATCGGGTCTTGATTCGCTTGACGCTGCTG | 4.56 |
| CCGATTAACATCAGGGGGAGCACTGATGTTAATCGGGTCTTGATTCGCTTGACGCTGCTG | 4.71 |
| CCGATTAACATCAGGGGGGATACTGATGTTAATCGGGTCTTGATTCGCTTGACGCTGCTG | 4.8 |
| CCGATTAACATCACCTCCCCCCCTGATGTTAATCGGGTCTTGATTCGCTTGACGCTGCTG | 4.34 |
| CCGATTAACATCAAAGAGTCCCCTGATGTTAATCGGGTCTTGATTCGCTTGACGCTGCTG | 6.03 |
| CCGATTAACATCACGGAATTCCCTGATGTTAATCGGGTCTTGATTCGCTTGACGCTGCTG | 6.06 |
| CCGATTAACATCAGGGGGGTTACTGATGTTAATCGGGTCTTGATTCGCTTGACGCTGCTG | 4.18 |
| CCGATTAACATCAGGGGGTTCACTGATGTTAATCGGGTCTTGATTCGCTTGACGCTGCTG | 4.69 |
| CCGATTAACATCAGAAGACCCCCTGATGTTAATCGGGTCTTGATTCGCTTGACGCTGCTG | 3.72 |
| CCGATTAACATCAAAATACCCCTTGATGTTAATCGGGTCTTGATTCGCTTGACGCTGCTG | 6.34 |
| CCGATTAACATCAAGAGTCCCCCTGATGTTAATCGGGTCTTGATTCGCTTGACGCTGCTG | 5.78 |
| CCGATTAACATCAACTATCCCCCTGATGTTAATCGGGTCTTGATTCGCTTGACGCTGCTG | 5.03 |

— paper PMC5700166
